Bioassay records deposited in PubChem BioAssay by National Center for Advancing Translational Sciences (NCATS).
KCNH2 3.1 block: inhibitors of human KCNH2 3.1 potassium channel isoform. AID 720553. activity change, % (tested at about 1.8 µM). U2OS KCNH2 3.1, thallium flux FluxOr; active compounds read low. 340,000 compounds, 0.95% hits;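 active = maximum activity change below -70%; inconclusive = maximum activity change from -70% to -50%; inactive = maximum activity change above -50%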;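 note: thallium influx rate constant from kinetic fluorescence after stimulation buffer; % is set by controls: 0 for no effect and ±100 for the full control effect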
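Normalized rate constant (relative to positive and negative DMSO controls) derived from a 2 min kinetic fluorescence read after stimulation; U2OS cells expressing the 3.1 isoform via virus at 1.77 x 10^8 /mL.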
Rango complex inh: inhibitors of Rango-importin beta complex formation | Potency, µM (highest dose often 92.2 µM), inactives show at the top dose inhibition of complex formation | 340,000 compounds, 0.031% hits | Rango CFP/YFP FRET sensor + importin beta, 45 min | Q14974;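 note: potency is the fitted concentration of half-maximal effect; 0% = DMSO wells and 100% = buffer wells lacking importin beta; nearly all actives have a fitted effect of over 15% in size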
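FRET biosensor Rango (snurportin 1 IBB between N-terminal EYFP and C-terminal Cerulean), 50 nM in PBS/1 mM DTT/0.02% Tween-20/0.1% BSA, preincubated 5 min RT with compound; 0.125 microM importin beta added, 45 min RT, CFP/YFP FRET ratio read.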
MmCpn inh: M. maripaludis TRiC chaperonin inhibition | purified Mm-Cpn ATPase, ADP Transcreener TR-FRET | Potency, µM (highest dose often 76.9 µM), without a hit: at the highest dose activity, negative = inhibition, usual class: inhibitors | 330,000 compounds, 0.031% hits | AID 504842; active = well fitted inhibition curve with a large enough effect; inconclusive = small, poorly fitted or top-dose-only effect; note: potency is the fitted concentration of half-maximal effect; % is set by controls: 0 for no effect and ±100 for the full control effect; nearly all actives have a fitted effect of over 80% in size
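ATP (10 uM final) was added to archaeal chaperonin (25 nM final) after 10 min exposure to test compound at 37°C; after 30 min further incubation, ADP was detected by competitive TR-FRET.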
Rango dissoc inh: inhibitors of RanGTP-induced Rango-importin beta complex dissociation. AID 540253. Potency, µM (highest dose often 46.1 µM), for the others: top-dose activity change, negative = inhibition. Biochemical FRET Rango-importin beta, RanGTP-induced dissociation. 340,000 compounds, 0.071% hits. O95149+P62826; note: potency is the fitted concentration of half-maximal effect; % of control where 0% means no effect; nearly all actives have a fitted effect of over 45% in size
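FRET read at 45 min, room temperature: inhibitors block the CFP/YFP signal rise when RanGTP (0.6 uM Ran, 2 mM GTP, 0.2 uM RCC1) frees Rango (0.1 uM) from importin beta (0.25 uM). Pre-read after 5 min compound exposure flags interference.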
CCT chaperon mod: modulators of cytosolic chaperonin (CCT/TRiC) activity; purified chaperonin ATPase assay, HTRF ADP detection, 30 min; AID 651819; activity change, % (test concentration not listed), hits read low; 360,000 compounds, 0.3% hits; in the data active = activity change below about -30%; note: % is set by controls: 0 for no effect and ±100 for the full control effect
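Nucleotide hydrolysis assay: TRiC at 20–40 nM final (set by batch activity) with 10 uM ATP, 30 min at 37 °C, in presence of 76 uM compound. Detection by competitive ADP HTRF, 30 min ambient.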
KCNH2 WT inh: inhibitors of human wildtype KCNH2 potassium channel; U2OS, BacMam KCNH2, thallium flux FluxOr; active compounds read low; activity change, % at 1.84 µM; 340,000 compounds, 0.37% hits; AID 720551;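 active = maximum activity change below -70%; inconclusive = maximum activity change between -70% and -50%; inactive = maximum activity change above -50%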; note: % is set by controls: 0 for no effect and ±100 for the full control effect
Target sequence (Q12809 whole entry, looked up): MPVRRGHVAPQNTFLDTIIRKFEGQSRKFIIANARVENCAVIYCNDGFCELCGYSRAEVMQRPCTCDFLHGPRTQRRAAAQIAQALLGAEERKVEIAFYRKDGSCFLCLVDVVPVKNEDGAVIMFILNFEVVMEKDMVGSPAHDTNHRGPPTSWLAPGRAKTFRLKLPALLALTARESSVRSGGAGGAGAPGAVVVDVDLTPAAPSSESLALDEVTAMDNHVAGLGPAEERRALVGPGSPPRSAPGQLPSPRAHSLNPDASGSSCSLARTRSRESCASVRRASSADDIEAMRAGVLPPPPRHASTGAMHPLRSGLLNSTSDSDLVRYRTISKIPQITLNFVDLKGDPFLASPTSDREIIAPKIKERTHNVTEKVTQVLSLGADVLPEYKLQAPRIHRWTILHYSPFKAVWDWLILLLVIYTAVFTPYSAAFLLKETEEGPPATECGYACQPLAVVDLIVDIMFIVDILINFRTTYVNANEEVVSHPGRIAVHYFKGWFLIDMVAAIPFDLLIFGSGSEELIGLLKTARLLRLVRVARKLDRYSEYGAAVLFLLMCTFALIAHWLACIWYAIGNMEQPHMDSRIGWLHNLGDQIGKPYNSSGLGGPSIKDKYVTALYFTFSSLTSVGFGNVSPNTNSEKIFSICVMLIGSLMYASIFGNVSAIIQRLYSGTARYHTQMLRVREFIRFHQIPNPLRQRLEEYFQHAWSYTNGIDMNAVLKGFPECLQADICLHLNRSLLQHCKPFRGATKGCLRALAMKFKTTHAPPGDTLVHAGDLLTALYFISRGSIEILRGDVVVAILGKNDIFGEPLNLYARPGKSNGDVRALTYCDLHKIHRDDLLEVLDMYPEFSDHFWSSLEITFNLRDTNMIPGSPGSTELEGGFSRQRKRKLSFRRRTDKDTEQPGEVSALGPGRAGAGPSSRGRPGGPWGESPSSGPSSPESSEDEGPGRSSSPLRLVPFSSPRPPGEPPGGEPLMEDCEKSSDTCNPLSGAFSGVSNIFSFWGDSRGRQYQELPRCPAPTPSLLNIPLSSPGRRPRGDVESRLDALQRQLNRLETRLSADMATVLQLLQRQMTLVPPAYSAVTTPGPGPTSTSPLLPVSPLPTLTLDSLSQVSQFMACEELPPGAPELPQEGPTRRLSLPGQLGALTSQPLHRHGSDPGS
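U2OS cells were transduced with wild-type KCNH2 virus (2.03 x 10^8 / mL) for 4 h at room temperature, then cultured overnight at 37 C. Thallium flux was read with FluxOr dye. Rate constants were normalized to DMSO controls.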
An asterisk follows results filed as active; ? = inconclusive; . = not tested or not shown. Sampled rows, rich in hits. Any-hit rate of the full collection: about 1.4%. Unless noted, calls come from the whole dose curve.

SMILES	KCNH2 3.1 block	Rango complex inh	MmCpn inh	Rango dissoc inh	CCT chaperon mod	KCNH2 WT inh
CCC(C)NC(=O)CC(c1ccccc1)c1cc(C)ccc1O (centres undefined)	-5	0%	-2%	-8%	0	32
O=c1c(S(=O)(=O)c2ccc(Cl)cc2)cn(Cc2cccc(F)c2)c2ccc(F)cc12	-82*	-1%	2%	-7%	-6	?
CCOC(=O)Cc1csc(NC(=O)CCN2C(=O)c3ccccc3C2=O)n1	-213*	-1%	-10%	-4%	-2	-6
COc1ccc(-c2c(N)cnc(C(=O)O)c2C)c(OCc2ccccc2)c1OC	3	.	.	.	0	-2
CCOC(=O)c1c(P(=O)(N2CCOCC2)N2CCOCC2)noc1N	14	-1%	0%	-21%	-54*	-7
CCOCCCN(C)C1CCN(C(=O)c2oc3ccccc3c2NC(=O)c2cccc([N+](=O)[O-])c2)CC1	-107*	0%	1%	4%	4	-79*
O=C(NCCc1nc2ccccc2[nH]1)/C(=C/c1ccc(F)cc1)NC(=O)c1ccco1	0	-1%	-1%	3%	-1	-72*
Cc1nn(-c2nc3ccccc3[nH]2)c(N)c1-c1ccc(Cl)cc1	-84*	-2%	0%	4%	1	-6
Cc1ccc(C)c(NCC(=O)NNC(=S)Nc2ccccc2)c1	21	-2%	-1%	-2%	0	-75*
Cc1ccc(C(=O)N(Cc2cccs2)C2CCS(=O)(=O)C2)cc1 (centres undefined)	33	8%	6%	-16%	-2	-1
Cn1c(SCC(=O)Nc2ccc(N3CCOCC3)cc2)nnc1-c1ccccc1	4	1%	-1%	-15%	-35*	-26
Cn1c(CNC(=O)CNS(=O)(=O)c2ccc(F)cc2F)cc(=O)n(C)c1=O	-8	1%	-3%	1%	-1	?
CC1CCN(c2ccc([N+](=O)[O-])cc2C(=O)O)CC1	-178*	3%	1%	-24%	-5	-133*
CCCN1CCC(N2CCN(c3cccc(C(F)(F)F)c3)CC2)CC1	-97*	-3%	-3%	0%	0	-16
COCCCN(Cc1cc(OC)c(OC)c(OC)c1)C(=S)Nc1cccc(Cl)c1	6	.	.	.	-1	1
COc1ccc(Nc2nc(N)nc(CN3CCN(c4ccc(F)cc4)CC3)n2)cc1	-77*	6%	0%	-9%	-5	47
CCOC(=O)c1nnn(CC(=O)N2N=C(c3ccc(Cl)cc3)CC2c2ccccc2)c1C(=O)OCC (centres undefined)	-71*	-1%	-12%	4%	-1	-12
CC(C)(C)OC(=O)NCc1ccc(CNC(=O)c2[nH]cnc2C(=O)N[C@@H](Cc2ccccc2)C(=O)OC(C)(C)C)cc1	-20	-1%	0%	-12%	-2	-7
O=C(NCc1ccc2c(c1)OCO2)c1ccc(Cl)c(S(=O)(=O)N2CCOCC2)c1	-94*	0%	1%	6%	-6	0
Cn1nnnc1Sc1ncnc2scc(-c3cc4ccccc4o3)c12	.	0%	40µM*	11%	.	.
Cc1ccccc1-c1nc(CN2CCC(C(=O)NCCC3=CCCCC3)CC2)c(C)o1	-71*	-4%	2%	-8%	-2	-78*
O=C(Nc1cccc(-c2csc(Nc3cccc(C(F)(F)F)c3)n2)c1)c1ccccc1	-8	1%	-10%	-19%	0	-6
CC(C)NS(=O)(=O)c1ccc(NC(=S)NC(=O)c2ccc(-c3ccccc3)cc2)cc1	-75*	5%	-3%	-1%	0	1
O=C(CSc1nc2ccccc2[nH]1)NCc1ccccc1	-20	4%	-2%	0%	0	-2
COc1cccc(O)c1CN1CCC(C(=O)Nc2ccc(Oc3cccnc3)cc2)CC1	-23	-3%	0%	-7%	1	-3
